Source: PubChem BioAssay AID1530 (NMMLSC, 2009)
The campaign covered roughly 290,000 compounds. About 1,000 (0.34%) were called active. This excerpt belongs to a sample that is enriched for actives. Values without a mark were called inactive. Rule as the data show it: active = percent response above about 24% (passing the limit was not always enough); inactive = the rest.

These compounds were tested on MEKK2 (MAP3K2) mutant PB1 domain binding to MEK5, human (assay: MEK5 binding signal on mutant MEKK2 PB1, primary screen, biochemical, multiplex bead flow cytometry, Alexa488-MEK5 (AID 1530)). Conditions: at 10 µM, active compounds read high.

SMILES	percent response
COc1ccc(CCNC(=O)CSc2nnc3ccc(-c4ccncc4)nn23)cc1	146% (active)
CCOc1ccc(NC(=O)CCCCCN2C(=O)[C@@H]3Cc4ccccc4CN3C2=O)cc1	0%
CN1CCN(c2nc(Nc3ccc(O)cc3)nc3ccccc23)CC1	2%
COc1ccc(S(=O)(=O)/N=C2\C=C(NS(=O)(=O)c3ccccc3)C(=O)c3ccccc32)cc1	-2%
Cc1ccc(S(=O)(=O)NCCCn2ccnc2)cc1C(=O)NC(C)C	12%
O=C(NCCCN1CCCCCC1)c1ccc(N2CCCC2=O)cc1	31% (active)
Cc1ccc(C(NC(=O)N2CCCC2)C(Cl)(Cl)Cl)cc1F (configuration not stated)	-1%
COC(=O)c1ccc(CNC(=O)C2CCC(=O)N(Cc3cccc(F)c3)C2)cc1 (configuration not stated)	4%
Cc1c(CCOC(=O)c2cc([N+](=O)[O-])ccc2Cl)sc[n+]1CCCCS(=O)(=O)[O-]	-1%
CC(=O)c1ccc(S(=O)(=O)N2CCC3(CC2)OCCO3)cc1	-1%
Cc1cc(C)n(CC(O)COc2ccc(C(C)(C)C)cc2)n1 (configuration not stated)	-1%
O=C(CN1CCN(C(=O)c2ccco2)CC1)Nc1ccc2c(c1)OCO2	7%
CCCN(CCC)c1nc2c(C)cccn2c(=O)c1/C=C1/SC(=S)N(Cc2ccco2)C1=O	147% (active)
CCOC(=O)N1CCN(Cc2nnc(-c3ccccc3Cl)o2)CC1	8%
O=C(Nc1ccc(Cl)cn1)c1cnn2cccnc12	26% (active)
COc1ccc(C=C(C#N)C#N)c(CSc2ccccn2)c1	11%
O=[N+]([O-])c1ccc2nc(-c3ccccn3)[nH]c2c1	-17%
Cc1ccc(NC(=O)COc2ccc(-n3ccnc3)cc2)cc1Cl	27% (active)
CC(=O)c1cnc(-c2ccccc2)s1	-8%
COc1ccc(OC)c(NC(=O)C2CCCN2S(=O)(=O)c2cccc3nsnc23)c1 (configuration not stated)	2%
O=C(NC1CCCC1)C1CC(=O)N(c2ccc(F)cc2)C1 (configuration not stated)	0%
CC(=O)Nc1ccc(Nc2c3ccccc3nc3ccccc23)cc1	3%
COc1ccc(NC(=O)CCNS(=O)(=O)c2ccc3c(c2)c(=O)n(C)c(=O)n3C)cc1OC	56% (active)
COCCCNC(=O)/C(C#N)=C/c1c(N2CCCCCC2)nc2ccccn2c1=O	5%
NS(=O)(=O)c1ccc2nc(NC(=O)C3=COCCO3)sc2c1	-4%

SMILES	percent response
O=C(CCc1nnc2ccc(NCc3ccccc3Cl)nn12)NCC1CCN(C2CCCC2)C1 (configuration not stated)	26% (active)
O=S(=O)(Oc1ccccc1C(=S)N1CCOCC1)c1ccc(Cl)cc1	7%
Cc1ccc(C)c(S(=O)(=O)Nc2cccc(-n3cnnn3)c2)c1	-1%
C#CCOCCOCCOCCNc1nc(N2CCN(C(=O)C(Cc3ccc(O)cc3)n3cc(C(N)CC(C)C)nn3)CC2)nc(N2CCN(C(=O)C(Cc3ccc(O)cc3)n3cc(C(N)C(C)CC)nn3)CC2)n1 (configuration not stated)	32% (active)
O=C(Nc1nc2ccc([N+](=O)[O-])cc2s1)c1ccc(S(=O)(=O)N2CCCc3ccccc32)cc1	-5%
CC(C)OCCCNC(=O)C1CC(=O)N(C2CCCCCCC2)C1 (configuration not stated)	10%
Cc1cccc(NC(=O)Nc2cccc(Oc3c(F)c(F)c(F)c(F)c3F)c2)c1	56% (active)
O=C(CCCN1C(=O)/C(=C\c2ccco2)SC1=S)Nc1cccc2ccccc12	-3%
CCn1c(CNC(=O)c2cc(OC)c(OC)c(OC)c2)cc2cc(C)ccc21	-6%
CN(C)c1nc(Nc2ccc(Cl)c(Cl)c2)nc(N(C)C)n1	0%
C#CCOCCOCCOCCNc1nc(N2CCN(C(=O)[C@H](CCC(=O)O)n3cc(C(N)CO)nn3)CC2)nc(N2CCN(C(=O)[C@H](CCCCN)n3cc(C(N)CC(C)C)nn3)CC2)n1 (some centres not stated)	2%
CCCNC(=O)c1ccc(Cl)c(Cl)c1	-1%
O=S(=O)(NC1CCCCC1N1CCC(O)CC1)c1ccc(Cl)cc1 (configuration not stated)	2%
CCN1CCN(CCNC(=O)c2ccc3c(c2)NC(=O)/C(=C\c2ccc(OC)c(OC)c2)S3)CC1	17%
CN1CCN(c2ccc(S(=O)(=O)N3CCCCC3)cc2NC(=O)Cc2ccccc2F)CC1	0%
CSc1ccc(/C=N/N2CCN(Cc3ccccc3Cl)CC2)cc1	-5%
COc1ccc(NC(=O)C2=CC(c3ccc(OC)c(OC)c3)=NS(=O)(=O)N2C)cc1	-4%
CCOc1ccc(N/C=C/C(=O)c2ccccc2)cc1	7%
CCC(=O)c1ccc(OCC(=O)Nc2ccc3nc(C)sc3c2)cc1	-22%
COc1cc(NC(=O)CSc2nnc3ccc(-c4ccncc4)nn23)cc(OC)c1	0%
Cc1ccc(C(=O)c2coc3ccc(O)c(CN(C)C)c23)cc1	11%
COc1ccccc1CCNC(=O)CSc1nnc2ccc(-c3cccnc3)nn12	6%
Cc1ccc(S(=O)(=O)c2c[nH]c3ccc(C)cc3c2=O)cc1	3%
CC1CCN(C(=O)CCc2nnc3ccc(NCc4ccco4)nn23)CC1	0%
CN(C)CCCN(C(=O)COc1ccccc1)c1nc2c(Cl)cccc2s1	87% (active)

SMILES	percent response
CN(C)CCCNC(=S)N1CCN(c2nc(-c3ccccc3)cs2)CC1	25% (active)
O=C(c1ccco1)N1CCN(Cc2cccc(C(F)(F)F)c2)CC1	5%
COc1ccc(C)cc1N(C(=O)Cn1nnc(-c2ccc(C)o2)n1)C(C(=O)NC1CCCC1)c1ccncc1 (configuration not stated)	-2%
O=C(NCCN1CCOCC1)[C@H](Cc1ccccc1)N1C(=O)c2ccccc2C1=O	26% (active)
CCC1=Nc2cc(C(=O)NCCN3CCCC3)ccc2Sc2ccc(C)cc21	15%
c1ccc(Nc2nc(N3CCOCC3)c3ccccc3n2)cc1	38% (active)
COc1cc(C2/C(=C(\O)c3ccc4c(c3)CC(C)O4)C(=O)C(=O)N2c2nnc(C)s2)cc(OC)c1OC (configuration not stated)	1%
Cn1c(=O)c2cc(S(=O)(=O)NCCC(=O)Nc3ccc(F)cc3F)ccc2n(C)c1=O	-8%
OC(CNCC1CCCO1)Cn1c2ccc(Br)cc2c2cc(Br)ccc21 (configuration not stated)	40% (active)
O=C(CC1SCCNC1=O)Nc1ccc(Cl)c(Cl)c1 (configuration not stated)	174% (active)
Cc1cc2oc(=O)cc(CN3CCN(S(=O)(=O)c4cccs4)CC3)c2cc1C(C)C	0%
COc1cccc(NC(=O)NCc2ccc(F)cc2)c1	-5%
CC1(C)Cc2ccccc2/C(=C/C(=O)c2ccccc2)N1	3%
Cn1c(=NC(=O)CSCC(=O)N2CCOCC2)sc2ccccc21	25% (active)
CC(C)(c1ccccc1)c1ccc(OCCN)cc1	0%
CCOC(=O)C1=C(CN2CCc3ccccc32)NC(=O)NC1c1cc(C)ccc1C (configuration not stated)	5%
CN(C)CCCNC(=S)NCc1ccc(Cl)cc1	13%
Cc1ccc(NC(=S)N(CCCN2CCCC2)Cc2cccn2Cc2ccc(Cl)cc2)cc1	57% (active)
CC1CCC(NC(=O)c2ccc(N3CCCC3=O)cc2)CC1 (configuration not stated)	6%
O=C(NNS(=O)(=O)c1ccc([N+](=O)[O-])cc1)C1CCCCC1	7%
CCOC(=O)c1cccc(NC(=O)c2ccc(F)cc2F)c1	-1%
Cc1ccc2c(C)c(C(=O)N(C)Cc3ccncn3)oc2c1C	0%
O=C(OCc1cc2ccccc2[nH]c1=O)c1cccnc1	8%
Cc1ccc(NC(=S)N(CCN2CCCCC2)Cc2ccco2)cc1C	-3%
C/C(=N\NC(=O)c1ccoc1C)c1ccccc1O	3%

SMILES	percent response
Cn1c(=NC(=O)c2cnccn2)sc2ccccc21	10%
O=C(NCCCn1ccnc1)Nc1ccc(Cl)cc1Cl	-1%
O=c1[nH]c(N2CCOCC2)nc2ccccc12	5%
Cc1cccc(S(=O)(=O)N2CN(CC3CCCO3)c3nc4ccccc4nc32)c1 (configuration not stated)	1%
Cc1ccc(NC(=O)C/C(N)=N/O)cc1Cl	1%
O=C(OCc1cc(Cl)ccc1OC(F)F)c1cccnc1	152% (active)
Cc1nc(-c2ccccc2)sc1C1(C)CC(c2cccnc2)=NO1 (configuration not stated)	-3%
O=S(=O)(Cc1nnnn1-c1ccc(Br)cc1)c1ccc(F)cc1	7%
COc1ccc(-n2nc(C(=O)NCC(=O)N3CCCCCC3)c3ccccc3c2=O)cc1Cl	6%
Cn1c(=NC(=O)CSCC(=O)N2CCCCC2)sc2ccccc21	28% (active)
CC1CCN(CC(=O)Nc2nccs2)CC1	3%
COc1ccc(S(=O)(=O)NCCc2cc3ccc(C)c(C)c3[nH]c2=O)cc1	1%
CCN(CC(=O)NCc1ccco1)S(=O)(=O)c1ccc(F)cc1	1%
CCOC(=O)C1Nc2ccc(C(F)(F)F)cc2C2C=CCC12 (configuration not stated)	0%
CCn1c(=N)n(CC(=O)c2cccc(OC)c2)c2ccccc21	-9%
CN(C)CC(O)COc1ccc(C(C)(C)c2ccc(OCC(O)CN(C)C)cc2)cc1 (configuration not stated)	33% (active)
Cc1cc(NC(=O)c2cnn3cccnc23)n(-c2ccccc2)n1	5%
CNc1nc2c(C)cccn2c(=O)c1C=Nc1ccc(OC)cc1	0%
O=C1N[C@H](Cc2ccccc2)C(=O)N[C@H]1Cc1cn(S(=O)(=O)c2ccccc2)c2ccccc12	2%
CCOC(=O)C1(CCOc2ccccc2)CCN(Cc2cc(OC)c(O)cc2Cl)CC1	9%
COCCN1CCN(C(=O)c2cc(COc3ccc(F)cc3Cl)on2)CC1	7%
O=C(CP(=O)(c1ccccc1)c1ccccc1)N1CCOCC1	-5%
